Results published in PubChem BioAssay AID589 (National Center for Advancing Translational Sciences (NCATS), 2007).
Among all 59,000 compounds or so, about 6,200 (11%) were called active. About 9% were inconclusive and are not listed. No stated cut-off is given here; in the data, active means max dye-equivalent concentration above about 10 nM; inconclusive means mostly about 1.1 nM to 9.6 nM; inactive means weaker than that. The sample as a whole holds a higher share of actives than the screen did.

Assay: qHTS Assay for Spectroscopic Profiling in 4-MU Spectral Region
Details: compound autofluorescence, 340/450 nm, 4-MU equivalents; active compounds read high
Text: NIH Molecular Libraries Screening Centers Network [MLSCN] NIH Chemical Genomics Center [NCGC] […] Occasionally, the artifactual effect may originate from the compounds own spectral or other biophysical properties which generally tend to track its assay concentration. Pre-screening/profiling the library with respect to the compounds spectral properties should help one exclude false positives early on. While the most informative fluorescent profiling data set is obtained by performing a full excitation and emission scan of each well by using a monochromator-based plate reader, such an approach is practical only on a very limited scale as scanning each well requires long time. An alternative approach, applied here, is to perform plate reader scans using selected excitation and emission wavelength pairs to generate a multidimensional relational database that correlates compound concentration and the respective relative fluorescence intensity at a given wavelength set. A standard curve of 4-methylumbelliferone (4-MU) present on each plate as six-point concentration series, was used to compute a normalized fluorescence response, termed dye-equivalent concentration, for each compound at each concentration.
NCGC Assay Protocol Summary: Buffer: 100 mM Tris buffer, pH 8.0 Dye standard plate: The wells in columns 1 through 4 of a Kalypsys polypropylene 1536-well compound plate were filled with standard solutions of fluorophore corresponding to the spectral region of interest. Solutions of 4-MU were placed in the following wells: A1, B1: 3 mM, A2, B2: 300 uM, A3, B3: 30 uM, A4, B4: zero (DMSO), C1, D1: 3 uM, C2, D2: 900 nM, C3, D3: 300 nM, C4, D4: zero (DMSO). Assay Steps: Six uL of buffer were dispensed to 1536-well Greiner black plates. Compounds and dye standards (23 nL) were transferred via Kalypsys PinTool. The plates were incubated for 15 min at room temperature, and then read on ViewLux (Perkin-Elmer) High-throughput CCD imager using 340 nm and 450 nm excitation and emission filter set. Keywords: NIH Roadmap, MLSCN, MLI, MLSMR, qHTS, NCGC, Fluorescent Profiling, 4MU, 4-MU

With `O=C(NCCN=C1NS(=O)(=O)c2ccccc21)c1ccc(S(=O)(=O)N2CCOCC2)cc1` as the compound, how does the max dye-equivalent concentration read?
Its max dye-equivalent concentration is “inactive”.

Which max dye-equivalent concentration does the source give for `CC(C)NC[C@H](O)c1ccc2ccccc2c1` here?
Its max dye-equivalent concentration is “inactive”.

For `C=CCn1c(SCC(=O)NC23CC4CC(CC(C4)C2)C3)nc(O)cc1=O`, which max dye-equivalent concentration is on record?
Its max dye-equivalent concentration is “inactive”.

With `CCOc1cc(-c2nc3cc(C)ccn3c2NCC2CCCO2)ccc1O` (stereo not drawn) as the compound, how does the max dye-equivalent concentration read?
The max dye-equivalent concentration was 68 nM (active).

For `COc1ccccc1CNc1ncncc1-c1cccnc1`, which max dye-equivalent concentration is on record?
The max dye-equivalent concentration was “inactive”.

For `COC(=O)[C@@H]1[C@H]2C[C@H]3c4[nH]c5cc(OC)ccc5c4CCN3C[C@@H]2C[C@@H](OC(=O)c2cc(OC)c(OC)c(OC)c2)[C@@H]1OC`, which max dye-equivalent concentration is on record?
The max dye-equivalent concentration was “inactive”.

For `COc1ccccc1-c1cc(NCc2cccs2)ncn1`, which max dye-equivalent concentration is on record?
Its max dye-equivalent concentration is “inactive”.

For `O=C(CSc1nnc(-c2ccco2)n1Cc1ccccc1)NC(=O)NCc1ccco1`, which max dye-equivalent concentration is on record?
Its max dye-equivalent concentration is “inactive”.

For `COc1ccccc1-c1c(C)nn2c(C)c(C(C)=O)cnc12`, which max dye-equivalent concentration is on record?
The max dye-equivalent concentration was “inactive”.

With `Cc1ccc2c(c1)c1ncn(CCC3=CCCCC3)c(=O)c1n2C` as the compound, how does the max dye-equivalent concentration read?
Its max dye-equivalent concentration is 38 nM (active).

Which max dye-equivalent concentration does the source give for `O=C(CC1NCCNC1=O)Nc1ccc(Oc2ccccc2)cc1` (stereo not drawn) here?
The max dye-equivalent concentration was “inactive”.

Which max dye-equivalent concentration does the source give for `CCSc1nc(C)nc2c1oc1ccccc12` here?
Its max dye-equivalent concentration is “inactive”.

With `COC(=O)c1cccc(NC(=O)CSc2nc(C)cc(=O)[nH]2)c1` as the compound, how does the max dye-equivalent concentration read?
Its max dye-equivalent concentration is “inactive”.

Which max dye-equivalent concentration does the source give for `COc1ccc(OCc2cccc(C(=O)N3CCCC3)c2)cc1` here?
The max dye-equivalent concentration was 19 nM (active).

With `Cc1cc(=O)[nH]c(SCc2cc(Cl)ccc2OC(F)F)n1` as the compound, how does the max dye-equivalent concentration read?
The max dye-equivalent concentration was “inactive”.

Which max dye-equivalent concentration does the source give for `CCOC(=O)N1CC=C2C(C#N)=C(N)C(C#N)(C#N)[C@H](c3cccs3)[C@H]2C1` here?
Its max dye-equivalent concentration is 27 nM (active).

Which max dye-equivalent concentration does the source give for `Cc1ccc(S(=O)(=O)NCc2nc3ccccc3c(=O)n2N)cc1` here?
The max dye-equivalent concentration was “inactive”.

For `CCOC(=O)CC1=CC(=O)Nc2ccccc2N1`, which max dye-equivalent concentration is on record?
Its max dye-equivalent concentration is “inactive”.

For `C=CCn1c(SCc2nnc(-c3ccccc3)o2)nnc1C(O)c1ccccc1` (stereo not drawn), which max dye-equivalent concentration is on record?
Its max dye-equivalent concentration is “inactive”.

For `C=C(C)c1cccc(C(C)(C)NC(=O)N2CCN(c3ncccn3)CC2)c1`, which max dye-equivalent concentration is on record?
The max dye-equivalent concentration was “inactive”.

Which max dye-equivalent concentration does the source give for `COc1ccc(C[C@H](N)C(=O)N[C@@H]2[C@H](O)[C@H](n3cnc4c(N(C)C)ncnc43)O[C@@H]2CO)cc1` here?
Its max dye-equivalent concentration is “inactive”.

For `CC(=O)N1CCC2(CCCN(c3ncccn3)C2)CC1`, which max dye-equivalent concentration is on record?
Its max dye-equivalent concentration is “inactive”.

Which max dye-equivalent concentration does the source give for `Cc1cc(C)c2c(c1)cc(C)c1nnc(SCC(=O)Nc3cc(C)on3)n12` here?
The max dye-equivalent concentration was “inactive”.

Which max dye-equivalent concentration does the source give for `O=C1CN(C(=O)COC(=O)C2CC(=O)N(Cc3ccco3)C2)c2ccccc2N1` (stereo not drawn) here?
The max dye-equivalent concentration was “inactive”.

With `CC1Cc2ccccc2N1C(=O)Cn1cnc2ccccc2c1=O` (stereo not drawn) as the compound, how does the max dye-equivalent concentration read?
The max dye-equivalent concentration was “inactive”.

With `COc1ccc(-c2nc(-c3ccccc3)no2)c(OC)c1` as the compound, how does the max dye-equivalent concentration read?
The max dye-equivalent concentration was “inactive”.

For `CCOC(=O)c1[nH]cnc1C(=O)NC1CCCCC1`, which max dye-equivalent concentration is on record?
The max dye-equivalent concentration was “inactive”.

For `COCCn1c(C)cc(C(=O)CSc2ncnc3sc4c(c23)CCC4)c1C`, which max dye-equivalent concentration is on record?
The max dye-equivalent concentration was “inactive”.

With `CCCn1c(=O)c(-c2ccccc2)c(O)c2ccccc21` as the compound, how does the max dye-equivalent concentration read?
Its max dye-equivalent concentration is “inactive”.

With `CC(C)c1ccc(-c2nn[nH]n2)cc1` as the compound, how does the max dye-equivalent concentration read?
The max dye-equivalent concentration was “inactive”.

For `CCC(CC)C(=O)Nc1cccc(C(=O)N2CCCC2)c1`, which max dye-equivalent concentration is on record?
Its max dye-equivalent concentration is “inactive”.

With `CCN(Cc1nc2ccccc2c(=O)[nH]1)Cc1cc(=O)oc2cc(C)c(C)cc12` as the compound, how does the max dye-equivalent concentration read?
Its max dye-equivalent concentration is “inactive”.

Which max dye-equivalent concentration does the source give for `COc1ccccc1CCn1c(=O)c(-c2cn(C)c3ccccc23)nc2cncnc21` here?
Its max dye-equivalent concentration is “inactive”.

Which max dye-equivalent concentration does the source give for `COCCOC(=O)C1=C(C)NC(=O)CC1c1cc2c(cc1Br)OCO2` (stereo not drawn) here?
The max dye-equivalent concentration was “inactive”.

Which max dye-equivalent concentration does the source give for `Cc1noc(C)c1CSc1nnc2ccc3ccccc3n12` here?
The max dye-equivalent concentration was “inactive”.

Which max dye-equivalent concentration does the source give for `Cc1nnc(NC2=NCCCCC2)o1` here?
The max dye-equivalent concentration was “inactive”.

With `O=C(Nc1cccc(NC(=O)N2CCN(c3ccccc3)CC2)c1)N1CCN(c2ccccc2)CC1` as the compound, how does the max dye-equivalent concentration read?
The max dye-equivalent concentration was “inactive”.

Which max dye-equivalent concentration does the source give for `Cc1ccc(C(C)C)c(OCc2nnc(SCC(=O)Nc3nccs3)n2C)c1` here?
Its max dye-equivalent concentration is “inactive”.

Which max dye-equivalent concentration does the source give for `COc1ccc(N2C(=O)c3cccc4cccc(c34)C2=O)nn1` here?
The max dye-equivalent concentration was 160 nM (active).

Which max dye-equivalent concentration does the source give for `CCNC(=O)c1c(O)c2cccc3c2n(c1=O)CC3` here?
Its max dye-equivalent concentration is 17 nM (active).

For `Cc1ccc(C(=O)Nc2ccccc2C(=O)NC2CCCCC2)cc1S(=O)(=O)N1CCOCC1`, which max dye-equivalent concentration is on record?
The max dye-equivalent concentration was “inactive”.

With `O=C(O)c1ccc(C(=O)c2ccccc2C(=O)O)cc1C(=O)O` as the compound, how does the max dye-equivalent concentration read?
Its max dye-equivalent concentration is “inactive”.

Which max dye-equivalent concentration does the source give for `CC(C)OCCCNc1ncnc2c1[nH]c1ccc(F)cc12` here?
Its max dye-equivalent concentration is 12 nM (active).

With `CCCOc1ccc(NC(=O)C2CCCNC2=O)cc1` (stereo not drawn) as the compound, how does the max dye-equivalent concentration read?
Its max dye-equivalent concentration is “inactive”.

With `COc1ccc(CCN2C(=O)c3[nH]nc(-c4ccccc4O)c3C2c2ccc(C)cc2)cc1OC` (stereo not drawn) as the compound, how does the max dye-equivalent concentration read?
Its max dye-equivalent concentration is 110 nM (active).

For `COc1ccc(NC(=O)N2CC3(CCN(C(C)=O)CC3)C2)cc1`, which max dye-equivalent concentration is on record?
The max dye-equivalent concentration was “inactive”.

Which max dye-equivalent concentration does the source give for `COCCNC(=O)CSc1nc2c(n1-c1ccccc1)CCCC2` here?
Its max dye-equivalent concentration is “inactive”.

With `Cc1ccc(S(=O)(=O)Cn2nnnc2CN2CCN(Cc3ccc4c(c3)OCO4)CC2)cc1` as the compound, how does the max dye-equivalent concentration read?
Its max dye-equivalent concentration is “inactive”.

Which max dye-equivalent concentration does the source give for `CCOc1ccc2[nH]c(=O)c(CN(Cc3nnnn3Cc3ccccc3)CC3CCCO3)cc2c1` (stereo not drawn) here?
The max dye-equivalent concentration was 120 nM (active).

Which max dye-equivalent concentration does the source give for `O=C(CSc1nc(-c2ccco2)cc(C(F)(F)F)n1)N1CCc2ccccc2C1` here?
Its max dye-equivalent concentration is “inactive”.

For `O=C(C1CCC(C(=O)N2CCCC2)CC1)N1CCCC1` (stereo not drawn), which max dye-equivalent concentration is on record?
Its max dye-equivalent concentration is “inactive”.

With `O=C(c1cccc(F)c1)N1CCC2(CCCN(Cc3ccncc3)C2)CC1` as the compound, how does the max dye-equivalent concentration read?
Its max dye-equivalent concentration is “inactive”.

With `COc1cccc(N2CC(C(=O)Nc3c(C)cccc3C)CC2=O)c1` (stereo not drawn) as the compound, how does the max dye-equivalent concentration read?
Its max dye-equivalent concentration is 20 nM (active).
